# Tg IFNy HTS: blocks Toxoplasma gondii growth in the presence of IFN-gamma. Toxoplasma gondii growth in IFN-gamma-treated host cells; stronger effect = lower value. AID 1259416. activity change, negative = inhibition, % (test concentration not listed). 69,000 tested, 3.8% active; in the data active = activity change below about -70%, passing the limit was not always enough;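 also: host cells are HeLa cells infected with Toxoplasma gondii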
# Numbers without * were called inactive; ! = not confirmed by another sample. This excerpt belongs to a sample that is enriched for hits.
SMILES,Tg IFNy HTS
FC(F)(F)c1ccc(Oc2ncnc3c(-c4ccccc4)c(C(F)(F)F)sc23)cc1,-70.7*
CN1CC[C@@]2(CN(C(=O)c3cscn3)C[C@H]2c2ccccc2)C1=O,-0.5
Cc1cc(C)c(NC(=O)c2nnn(Cc3nc(-c4ccccc4)oc3C)c2C)c(C)c1,-77.2*
COc1ccc(-c2noc(-c3c(O)c4ccccc4[nH]c3=O)n2)cc1OC,25.5
CC(NC(=O)Cc1ccccn1)c1cnn(-c2ccccc2F)c1 (configuration not stated),5.7
Fc1cccc2c(OC3CCN(Cc4ccccc4)CC3)cc(C(F)(F)F)nc12,-94.4*
CN(C)C[C@@H]1CCC[C@@H]2CN(Cc3nccs3)C[C@H]21,-1.3
CSc1sc(-c2ccno2)c(-c2ccco2)c1C#N,76.7
COc1ccc(-c2noc(COc3cccnc3C)n2)c(OC)c1OC,-26.0
C=CCN1CCN(C(C)C)C(=O)C12CCN(c1cnccn1)C2 (configuration not stated),1.3
CN1CCN(CCOc2cc(OC3CCOCC3)c3c(Nc4c(Cl)ccc5c4OCO5)ncnc3c2)CC1,15.9
Cc1cc(CN2CCC3C2CC(=O)N3CCN2CCOCC2)oc1C (configuration not stated),-3.9
CN(C)C(=O)COCC12CCCOC1CCN(CC1CC1)C2 (configuration not stated),-19.9
Cc1ccc(C2c3[nH]c4ccccc4c3CCN2C(=O)c2cc3ccccc3[nH]2)cc1 (configuration not stated),-78.7*
COc1ccc(-c2ccc(C3[C@@H]4CN(C(=O)c5ccc(F)cc5)C[C@H]3N4)cc2)cc1 (some centres not stated),30.1
O=C(c1cc2cccnc2n(Cc2ccc(F)cc2)c1=O)N1CCN(c2ccccc2Cl)CC1,-84.4*
FC(F)(F)c1ccc2nc(SCc3cc(Cl)cc4c3OCOC4)[nH]c2c1,-80.7*
Cc1ccc(NC(=O)CN2CCC3(CC2)N=C(c2cccc(F)c2)C(=O)N3)cc1C,37.7
COCCCN(C(=O)Nc1ccccc1SC)C1CCN(C)CC1,5.3
O=C(NCCc1csc(-c2ccc(F)cc2)n1)C12CC3CC(CC(C3)C1)C2,-10.6
O=C(OCCOCCO)c1ccccc1Nc1cccc(C(F)(F)F)c1,38.7
C=CCn1c(-c2ccc(S(N)(=O)=O)cc2)n[nH]c1=S,56.5
C[C@H]1CN([C@@H](C)CO)C(=O)c2cc(C#Cc3ccccc3)cnc2O[C@H]1CN(C)C(=O)c1ccccc1,-14.2
COc1cc(C2N3CCCN2CC3)ccc1OCc1ccccc1 (configuration not stated),162.5
O=C1Cc2cc(-c3ccc4c(c3)OCO4)ccc2N1,-74.6*
SMILES,Tg IFNy HTS
COc1ccc(C2CCCN2)cc1OC (configuration not stated),3.9
CC(Cc1cccnc1)Nc1nccc(-c2cnn(-c3ccccc3F)c2)n1 (configuration not stated),-71.7*
COc1cccc(-c2ccc3c(c2)O[C@@H](CN(C)Cc2cccnc2)[C@H](C)CN([C@H](C)CO)S3(=O)=O)c1,-64.0
O=C1Cc2cc(Cl)ccc2N1,10.0
CC1CN(c2nc3c(c(=O)[nH]2)CCN(c2c4c(nc5ncnn25)CCC4)C3)CC(C)O1 (configuration not stated),-18.0
Cc1nc(N2CCCC2)nc2c1CCN(S(=O)(=O)c1ccc(F)c(F)c1)CC2,6.4
CN(C)CCCNC(=O)c1cc(-c2cnc(-c3ccccc3)nc2)cn1C,-28.5
Cc1ccc(NC(=O)c2ccc(CN3CCN(C)CC3)cc2)cc1Nc1nc(-c2cccnc2)cs1,4.1
Cc1ccc(OCCN(C)C)c(NC(=O)c2noc3c2CC(C(C)(C)C)CC3)c1 (configuration not stated),-73.7*
CC(C)(C)CN1CCNC(=O)C1CC(=O)NCc1ccc2nsnc2c1 (configuration not stated),-4.3
Cc1ccc(F)cc1NC(=O)c1c(O)c2cccnc2n(-c2ccc(F)cc2)c1=O,46.7
Cc1c(C(=O)N2CCC(O)(CN(C)C)C2)n(C)c2c(C)cccc12 (configuration not stated),-5.2
CCc1ccccc1-c1nccn1CCN(C)C,-50.3
O[C@@H]1CN(c2ncccc2Cl)CC[C@H]1c1ccc2c(c1)OCO2,-3.0
CSc1sc(-c2ccn[nH]2)c(-c2ccccc2)c1C#N,-85.1*
O=C1CN(Cc2cccn2-c2ccccn2)CC(OCc2ccncc2)CN1C1CCCCC1 (configuration not stated),2.5
NC(N)=NCCNS(=O)(=O)c1cccc2cnccc12,-48.8
CC(C)N1C2CN(Cc3ccco3)CC2C[C@@H]1C(=O)NCC1CC1 (some centres not stated),38.2
Cc1nc(-c2cccc(-c3cccc4ccnn34)c2)no1,8.0
Oc1cc(-c2cccc(Cl)c2)cc2c1OCCN(Cc1cscn1)C2,-23.1
O=C1CCc2cc(NS(=O)(=O)c3ccc(C(F)(F)F)cc3)ccc2N1,-37.3
O=c1[nH]cc(F)c(=O)[nH]1,-96.3*!
O=C(c1ccccc1OCc1ccccc1)N1C[C@H]2C[C@H](O)[C@@H](O)C[C@H]2C1,-2.9
CN(C)C(=O)COCC1CC2(CCN(Cc3nccs3)CC2)CO1 (configuration not stated),-32.7
CCOc1ccc(-c2nc3c(s2)CN(C(=O)Nc2ccc(C)cc2C)CC3)cc1,98.1
SMILES,Tg IFNy HTS
Cc1cc(C)n(Cc2nc(-c3ccc(NC(=O)c4ccc(C)c(F)c4)cc3)oc2C)n1,16.8
COc1ccc2[nH]c3c(c2c1)CCNC3=O,-89.5*
Cc1cc(C(=O)N2C[C@@H]3COC[C@@]3(CN3CCOCC3)C2)sc1C,-33.1
CC(C)Oc1ccc(CNC(=O)c2nc(Nc3ccccc3)c3ccccc3n2)cc1,-11.1
CNc1nc(C)c(C(=O)NCc2c(C)nn(-c3ccc(F)cc3)c2C)s1,10.2
CCCCCCCCCCCCCCCCCCOC[C@H](COP(=O)(O)OCC[N+](C)(C)C)OC,10.7
CC(C)c1nnsc1CNC(=O)c1cccc(C#CC(C)(C)O)c1,-64.4
CC(C)c1nnc2n1CCN(C(=O)c1ccccc1C1CCNC1)CC2 (configuration not stated),-1.9
Cc1ccc(S(=O)(=O)N2CCC3(CC2)NCCN=C3NCc2ccc(F)c(Cl)c2)c(C)c1,-35.6
O=C(Cc1cccnc1)N1CCN(c2nnc(C(F)(F)F)s2)CC1,-10.1
CCOC(=O)c1[nH]c2cc(Cl)cc(Cl)c2c1CCC(=O)O,1.1
CCc1nc(-c2cccc(-n3ccnc3-c3nccn3C)c2)n[nH]1,-3.4
CC(=O)N1CCO[C@H]2CN(c3cccc(F)c3)CC[C@@H]2C1,253.2
Cc1nc(CCNC(=O)Cc2nc3ccc(Cl)cc3[nH]2)sc1C,130.6
OCc1nnn2c1CN(Cc1cccs1)CCC2,40.0
CCSc1nnc(NC(=O)CCc2ccc(C)o2)s1,19.3
CN1CCN(S(=O)(=O)c2ccc(-c3cnc(N)c(C(=O)Nc4cccnc4)n3)cc2)CC1,-70.9*
C[C@H](CO)N1C[C@H](C)[C@H](CN(C)C(=O)Nc2cccc(F)c2)Oc2cc(C#CC3(O)CCCC3)ccc2S1(=O)=O,-6.7
CCCNC(=O)c1ccc2ccc(N3CCN(C(=O)N(C)C)CC3)n2c1,-1.2
CCc1ccccc1NC(=O)Cn1ncc2c(N3CCC(C)CC3)ncnc21,141.5
O=C(O/N=C1/CCCc2occc21)c1ccccc1,10.0
CC(C)c1cn(CC(=O)NC(C)c2nc3ccccc3s2)nn1 (configuration not stated),25.5
Cc1cccc(C(=O)N2CCC(N3CCCC(C(=O)N4CCOCC4)C3)CC2)n1 (configuration not stated),-7.6
C=CCn1c(SCC(=O)OCC)nc2sc3c(c2c1=O)CCc1ccccc1-3,33.3
